This is an account of results in PubChem BioAssay (Tox21).

Calls of active or inactive are those of the source. The call rests on the fitted dose curve; in most records, active means well fitted curve in the direction sought with a large enough effect in the repeat runs; inconclusive means weak or mixed curves; inactive means flat fitted curve, though single readings scatter.

The assay is described as follows: qHTS assay to test for compound auto fluorescence at 460 nm (blue) in HEK293 cells (AID 720678). Conditions: blue autofluorescence 405/460 nm; series mostly up to 91.3 µM. The source says:
National Center for Advancing Translational Sciences [NCATS]
NIH Chemical Genomics Center [NCGC]
U.S. Environmental Protection Agency [EPA]
National Institutes of Environmental Health Sciences [NIEHS]
National Toxicology Program [NTP]
U.S. Food and Drug Administration [FDA]
Compound auto fluorescence often interferes with screening of the compound library against various biological targets and signaling pathways. Some of these compounds may have fluorophoric properties. Such properties may interfere with the assay outputs resulting in false positives and/or negatives. To decrease such complications and ensure the compound activities are relevant in terms of biological response, the Tox21 10K compound library was screened for auto fluorescence.
From the fluorophores used as reporter signals in our screening assays, the auto fluorescence equivalencies of compounds against three fluorophores have been evaluated: Triamterene, Fluorescein and Rose Bengal sodium for blue, green and red fluorescence, respectively. The fluorescence intensities were measured using Excitation/Emission wavelengths at 405/460nm, 485/535nm and 540/590nm for blue, green and red labels, respectively. This assay includes the blue fluorescence data.
Tox21 Assay Protocol Summary:
2,000 HEK293 cells in 5 uL of culture medium containing 10% dialyzed FBS per well were dispensed into black wall/clear bottom 1536-well plates using a Multidrop Combi Dispenser (Thermo Scientific). The assay plates were incubated for 4-5 hr at 37C to allow cell attachment to the well bottom, followed by the transfer of 23 nL compound or DMSO vehicle by a pintool work station (Kalypsys, San Diego, CA). After the assay plates were incubated overnight at 37C and 5% CO2, fluorescence intensities in the assay plates were measured by an Envision (PerkinElmer, Shelton, CT) plate reader using three labels for measuring blue, green and red fluorescence at […] 460, 535 and 590nm respectively.
(Quantitative high-throughput screening tests each substance at several concentrations.)
`c1ccc(OCCOc2ccccc2)cc1`: the outcome was inactive.
As to `C[C@H]1C[C@H]2[C@@H]3CCC4=CC(=O)C=C[C@]4(C)[C@@]3(F)[C@@H](O)C[C@]2(C)[C@@]1(O)C(=O)CO`, the compound was called inactive.
As to `COCCCOc1ccnc(CS(=O)c2nc3ccccc3[nH]2)c1C` (stereo not given), the result was inactive.
Turning to `CC(C)CC(=O)CC(C)C`, the outcome was inactive.
The entry for `CCc1ccc(CCOc2ccc(CC3SC(=O)NC3=O)cc2)nc1` (stereo not given) is “inactive”; for `CC1CCC2CC1C2(C)C` (stereo not given) it is “inactive”.
On to `Nc1ccccc1[N+](=O)[O-]`, for which the compound was classed as inactive.
Regarding `CCCCCOC(C)=O`, the compound was called inactive.
As for `CC(C)(C)[C@@H](O)[C@@H](Cc1ccc(Cl)cc1)n1cncn1`, the call was inactive.
For the compound `Nc1cc([N+](=O)[O-])ccc1O`, the compound was classed as inactive.
Turning to `O=P(OC(CCl)CCl)(OC(CCl)CCl)OC(CCl)CCl`, the call was inactive.
Regarding `O=C(Oc1ccccc1)c1ccccc1`, the compound was called inactive.
For the compound `C=CCNC(N)=S`, the outcome was inactive.
In the case of `C=C(C)C(=O)O[C@H]1C[C@@H]2CC[C@@]1(C)C2(C)C` it was “inactive”; in that of `c1ccc2scnc2c1`, “inactive”.
On to `CC(O)COCC(C)O` (stereo not given), for which the compound was called inactive.
With `Fc1ccc(Br)cc1`, the call was inactive.
On to `COc1ccc(Cl)cc1C(=O)NCCc1ccc(S(=O)(=O)NC(=O)NC2CCCCC2)cc1`, for which the compound was called inactive.
For `O=C(O)[C@H](O)[C@@H](O)[C@H](O)[C@H](O)CO`, the outcome was inactive.
Regarding `CN(C)CCC(c1ccccc1)c1ccccn1` (stereo not given), the compound was classed as inactive.
As to `CC1=CCC2CC1C2(C)C` (stereo not given), the call was inactive.
Take `O=C(O)c1cc(=O)c2c(OCC(O)COc3cccc4oc(C(=O)O)cc(=O)c34)cccc2o1`: the compound was classed as inactive.
In the case of `CCN(CC)c1ccc(C(=O)c2ccccc2C(=O)O)c(O)c1` it was “inactive”; in that of `FC(F)(F)c1ccc(Cl)c(Cl)c1`, “inactive”; in that of `O=C(O)CC(C(=O)O)C(CC(=O)O)C(=O)O` (stereo not given), “inactive”.
The entry for `C#CCN(C)Cc1ccccc1` is “inactive”; for `CCC(O)OCCCOC` (stereo not given) it is “inactive”; for `OC[C@H]1O[C@@](CO)(O[C@H]2O[C@H](CO)[C@@H](O)[C@H](O)[C@H]2O)[C@@H](O)[C@@H]1O` it is “inactive”.
`CCCCCCCCCCCCCCCO`: the compound was classed as inactive.
The entry for `O=C=NCCCCCCN=C=O` is “inactive”.
For `C/C=C1/CC2C=CC1C2` (stereo not given), the outcome was inactive.
In the case of `CCCCCCCCC/C=C/CC1CC(=O)OC1=O` (stereo not given) it was “inactive”.
For the compound `CCCCCCCCCCCCc1ccccc1`, the call was inactive.
For the compound `CCCCCCCCCCCCS`, the compound was called inactive.
In the case of `CCCCCCCCCC` it was “inactive”; in that of `COc1ccc2cc([C@H](C)C(=O)O)ccc2c1`, “inactive”.
With `CCCCCC/C(C=O)=C\c1ccccc1`, the result was inactive.
With `OCc1cccnc1`, the compound was called inactive.
Regarding `COc1cc(Cc2cnc(N)nc2N)cc(OC)c1OC`, the compound was classed as inactive.
For the compound `O=C(CC(C(=O)OC1CCCCC1)S(=O)(=O)O)OC1CCCCC1` (stereo not given), the outcome was inactive.
